From PubChem BioAssay (NCATS) come the findings set out here.

Holding throughout (test): Cytotoxic Profiling of Annotated Libraries Using Quantitative High-Throughput Screening (AID 1296008); further: nearly all actives have a fitted effect of over 60% in size
What all share (conditions): Five cell lines viability, CellTiter-Glo ATP luminescence, 48-72 h; max response: stronger effect = lower value
In general terms: ATP-based viability assays read luminescence as a measure of living cells.

In assay [1] the test system is HaCat. In outline: (§1)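 Compounds were pin-transferred onto cells and incubated 48 or 72 hr at 37 degree Celsius, 95% humidity. CellTiter-Glo was added, plates sat 10 min at room temperature, then ATP-coupled luminescence was imaged as the viability read-out.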
Assay [2] has as its system KB-3-1. In outline:
as §1

Assay [3] has as its system NIH3T3. In outline:
as §1

Records with an inconclusive call do not appear. Values without a mark were called inactive. Active and inactive are the calls of the source. The call rests on the fitted dose curve; in most records, active means well fitted inhibition curve with a large enough effect; inconclusive means small, poorly fitted or top-dose-only effect; inactive means flat fitted curve, though single readings scatter.
On the % scale 0 is the no-effect control and ±100 the full control effect; potency means the concentration at half of the fitted maximal effect.

With `CC1=CC(=O)C2C(C)(C)CCC[C@]2(C)[C@H]1CO` (some centres not stated), the results for the max response in assay [1], in assay [2] and in assay [3] were -11.3%, 2.57% and 2%, respectively.

On to `CC(C(O)/C=C/C(C)(C)O)C1CCC2(C)C3C(=O)C=C4C(CCC(O)C4(C)C)C3(C)CCC12C` (configuration not stated), for which the max response in assay [1] is -4.33%; in assay [3], 4.41%. In assay [2], the outcome was inactive.

`COc1ccc(/C=C\C(=O)O)c(O[C@@H]2O[C@H](CO)[C@@H](O)[C@H](O)[C@H]2O)c1`: the values for the max response in assay [1] and in assay [3] were -1.35% and 0.681%, respectively. Further, the result in assay [2] was inactive.

Regarding `CC1CCC2C(C(=O)O)=COC(O[C@@H]3O[C@H](CO)[C@@H](O)[C@H](O)[C@H]3O)C12` (some centres not stated), the max response in assay [1] is -2.91%; in assay [2], -9.1%; in assay [3], -1.59%.

In the case of `Cn1c2ccc(F)cc2c2c(C(=O)N3CCCC3)cn(-c3ccccc3)c(=O)c21`, the results for the max response in assay [1] and in assay [3] were -0.557% and -3.48%, respectively. For the same compound, the call in assay [2] was inactive.

Turning to `CC1=C(CO)C(=O)O[C@@H]([C@@H](C)[C@H]2CC[C@H]3[C@@H]4C[C@H]5O[C@]56[C@@H](O)C=CC(=O)[C@]6(C)[C@H]4CC[C@]23C)C1`, the Potency in assay [1] is 3.17 µM (active); in assay [2], 2.82 µM (active); in assay [3], 5.63 µM (active).

Turning to `CCc1cc(CN2CC(C(=O)O)C2)sc1-c1noc(-c2ccc(Oc3ccccc3)cc2)n1`, the max response is -26.8% in assay [1], -20.8% in assay [2] and -43% in assay [3].

As for `CC(=O)c1cc2c(cc1O)OC(C)(C)C=C2`, the max response in assay [1] was -16.3%; in assay [3], -4.07%. For the same compound, the result in assay [2] was inactive.

For `C=C1C(=O)O[C@H]2[C@H]1CC/C(C)=C/CC[C@@]1(C)O[C@@H]21`, the figures for the max response in assay [1], in assay [2] and in assay [3] were -3.65%, -4.28% and 0.479%, respectively.

As for `COc1ccc(-c2nc(-c3ccc(-c4cccc(Cl)c4)o3)[nH]c2-c2ccc(OC)cc2)cc1`, the figures for the max response in assay [1], in assay [2] and in assay [3] were -26.5%, -16.3% and -19.3%, respectively.

`C/C1=C\CCC(C)CCO[C@@H]2O[C@H](CO[C@@H]3OC[C@H](O)[C@H](O)[C@H]3OC1=O)[C@@H](O)[C@H](O)[C@H]2O` (some centres not stated): the max response is -12.1% in assay [1] and -2.67% in assay [3]. Also, the result in assay [2] was inactive.

Turning to `Cn1ncnc1COc1nn2c(-c3cc(F)ccc3F)nnc2cc1C(C)(C)C`, the max response was -21.7% in assay [1], 8.68% in assay [2] and -2.09% in assay [3].

As for `Cc1cc(C(=O)N2CCCCc3ccccc32)ccc1CNC(=O)N1CCC[C@H]1C(=O)N(C)C`, the figures for the max response in assay [1], in assay [2] and in assay [3] were -11%, 4.93% and 3.28%, respectively.

For `COC(=O)C1=CO[C@@H](O[C@@H]2O[C@H](CO[C@@H]3O[C@H](COC(=O)/C=C/c4cc(OC)c(O)c(OC)c4)[C@@H](O)[C@H](O)[C@H]3O)[C@@H](O)[C@H](O)[C@H]2O)[C@@H]2C(CO)=CC[C@H]12`, the max response in assay [1] is 4.35%; in assay [3] it was -2.41%. The compound was called inactive in assay [2].

On to `C=C1C(OC(C)=O)CCC2(C)CC3(OC)OC(=O)C(C)=C3CC12` (configuration not stated), for which the max response in assay [1] is -0.749%; in assay [2], 7.17%; in assay [3], 0.22%.

As to `C[C@@H]1CC[C@]2(C(=O)O)CC[C@]3(C)C(=CCC4[C@@]5(C)CC[C@H](O)C(C)(C)C5C(O)C[C@]43C)[C@@H]2[C@]1(C)O` (some centres not stated), the max response is -8.55% in assay [1], 7.38% in assay [2] and -6.6% in assay [3].

As to `CCOC(=O)C(CCc1ccccc1)NC(C)C(=O)N1C(=O)N(C)CC1C(=O)O` (configuration not stated), the figures for the max response in assay [1] and in assay [3] were -19.4% and 1.45%, respectively. Further, the outcome in assay [2] was inactive.

With `CC(=O)N[C@H]1[C@H](O[C@H]2CC[C@@]3(C)C(CC[C@]4(C)C3CC=C3[C@@H]5CC(C)(C)CC[C@]5(C(=O)OC5OCC(O)C(O)C5O)CC[C@]34C)C2(C)C)O[C@H](COC2OC(C)C(O)C(OC3OC(C)C(O)C(O)C3O)C2O)[C@@H](O)[C@@H]1O` (some centres not stated), the max response was 2.89% in assay [1] and 3.74% in assay [3]. For the same compound, the result in assay [2] was inactive.

For `CC(=O)O[C@@H]1[C@@H](OC(=O)/C=C/c2ccccc2)[C@@H](OC(C)=O)[C@H](O[C@H]2[C@@H]3C=CO[C@@H](O[C@@H]4O[C@H](CO)[C@@H](O)[C@H](O)[C@H]4O)[C@@H]3[C@@]3(CO)O[C@@H]23)O[C@H]1C`, the max response in assay [1] is -11.2%; in assay [3] it was -0.931%. For the same compound, the compound was called inactive in assay [2].

On to `COC(=O)c1c(C)cc(OC(=O)c2c(C)cc(OC)cc2OC)cc1O[C@@H]1O[C@H](CO)[C@@H](O)[C@H](O)[C@H]1O`, for which the max response was -0.836% in assay [1], -1.14% in assay [2] and -1.71% in assay [3].

Turning to `O=C(/C=C\n1cnc(-c2cc(C(F)(F)F)cc(C(F)(F)F)c2)n1)N1CC(F)(F)C1`, the max response in assay [1] is -18.4%. Besides, the Potency in assay [2] was 7.31 µM (active); in assay [3], 1.84 µM (active).

On to `O=C(Nc1ccc(S(=O)(=O)Nc2ccccc2Cl)c(Cl)c1)c1ccccn1`, for which the max response in assay [1] is -15.8%; in assay [2], -5.44%; in assay [3], -3.89%.

Take `CC(Nc1ncnc2nc[nH]c12)c1cc2cccc(Cl)c2c(=O)n1-c1ccccc1` (configuration not stated): the results for the Potency in assay [1] and in assay [3] were 20.6 µM (active) and 13 µM (active), respectively. Besides, the max response in assay [2] was -11.3%.

With `OC[C@H]1O[C@@H](OC[C@H]2O[C@@H](OC/C=C/c3ccccc3)[C@H](O)[C@@H](O)[C@@H]2O)[C@@H](O)[C@@H]1O`, the max response was -0.518% in assay [1] and 2.42% in assay [3]. Besides, the compound was classed as inactive in assay [2].

For the compound `CC1OC(OC2CCC3(C)C(CCC4(C)C3CC=C3C5CC(C)(C)CCC5(C(=O)OC5OC(CO)C(O)C(O)C5O)CCC34C(=O)O)C2(C)C)C(O)C(O)C1O` (configuration not stated), the max response in assay [1] is -11.4%; in assay [2] it was 4.21%; in assay [3] it was -6.15%.

On to `C=C(C(=O)O)C1CC2=C(C)CCCC2(C)C[C@@H]1O` (some centres not stated), for which the values for the max response in assay [1] and in assay [3] were 0.301% and 4.2%, respectively. Further, the compound was classed as inactive in assay [2].

As for `CC(C)c1nc(-c2ccc(NC(=O)Nc3cccc(C(F)(F)F)c3)c3ccccc23)c2c(N)nccn12`, the Potency is 7.31 µM (active) in assay [1], 5.8 µM (active) in assay [2] and 8.2 µM (active) in assay [3].

Turning to `CC(C)=CCC[C@](C)(O[C@@H]1O[C@H](CO[C@@H]2O[C@H](CO)[C@@H](O)[C@H](O)[C@H]2O)[C@@H](O)[C@H](O)[C@H]1O)C1CC[C@]2(C)[C@@H]1[C@H](O)CC1[C@@]3(C)CC[C@H](O[C@@H]4O[C@H](CO)[C@@H](O)[C@H](O)[C@H]4O[C@@H]4O[C@H](CO)[C@@H](O)[C@H](O)[C@H]4O)C(C)(C)[C@@H]3CC[C@]12C` (some centres not stated), the max response in assay [1] is 3.42%; in assay [2] it was -1.36%; in assay [3], 4.71%.

`COC(=O)C1=COC(O[C@@H]2O[C@H](CO)[C@@H](O)[C@H](O)[C@H]2O)[C@H]2[C@@H]1[C@H](OC(=O)CCc1ccc(O)cc1)C[C@]2(C)O` (some centres not stated): the max response in assay [1] was -1.18%; in assay [2], -2.46%; in assay [3] it was 2.76%.

For the compound `C[C@@H]1O[C@@H](OC[C@H]2O[C@@H](OC(CCCCc3ccc(O)cc3)CCc3ccc(O)cc3)[C@H](O)[C@@H](O)[C@@H]2O)[C@H](O)[C@H](O)[C@H]1O` (some centres not stated), the max response is -5.01% in assay [1] and -4.82% in assay [3]. Further, the call in assay [2] was inactive.

Take `CN(C)C/C=C/C(=O)Nc1cccc(C(=O)Nc2cccc(Nc3ncc(Cl)c(-c4c[nH]c5ccccc45)n3)c2)c1`: the Potency in assay [1] was 4.61 µM (active); in assay [2] it was 1.03 µM (active); in assay [3] it was 4.11 µM (active).

In the case of `CC(C)(C)c1ccc(S(=O)(=O)Nc2ccc(Cl)cc2C(=O)c2cc[n+]([O-])cc2)cc1`, the max response was -10.2% in assay [1] and -1.11% in assay [3]. For the same compound, in assay [2], the outcome was inactive.

Turning to `CC(=O)N1CCc2ccc(O)c(OC3OC(COC4OCC(O)(CO)C4O)C(O)C(O)C3O)c2C1Cc1ccc(O)cc1` (configuration not stated), the max response in assay [1] is -0.476%; in assay [2], 3.16%; in assay [3], -4.18%.

Take `C=C(CO[C@@H]1O[C@H](CO[C@@H]2OC[C@](O)(CO)[C@H]2O)[C@@H](O)[C@H](O)[C@H]1O)C1Cc2cc(C(C)=O)ccc2O1` (some centres not stated): the max response in assay [1] was -0.415%; in assay [2], 7.61%; in assay [3], 3.36%.

Regarding `C/C1=C\C[C@]2(C)C(=O)C(O)=C([C@H](C)CO)[C@H]2C/C=C(\C)[C@@H](O)CC/C(C)=C/CC1`, the figures for the max response in assay [1], in assay [2] and in assay [3] were 0.087%, 0.384% and -2.65%, respectively.

For the compound `CC1(C)CC2=C3C=CC4C5(C)CCC(O)C(C)(C)C5CCC4(C)C3(C)CCC2(C)C(O)C1` (configuration not stated), the max response was -3.58% in assay [1], -4.92% in assay [2] and -2.26% in assay [3].

As to `CC1=CC(=O)CC2C1(O)CCC(C)C21CC(c2ccoc2)OC1=O` (configuration not stated), the max response in assay [1] is -50.8%; in assay [2] it was -1.68%; in assay [3] it was -0.573%.

With `CC1=C(/C=C/C(C)=C\C=C\C(C)=C/C(=O)O)C(C)(C)CCC1`, the figures for the max response in assay [1] and in assay [3] were -22.2% and 0.69%, respectively. In addition, the compound was called inactive in assay [2].

Take `OC[C@H]1O[C@@H](OCCc2ccc(O)cc2)[C@H](O[C@@H]2OC[C@](O)(CO)[C@H]2O)[C@@H](O)[C@@H]1O`: the max response in assay [1] is 1.3%; in assay [2], 8.69%; in assay [3] it was -3.47%.

Consider `CC(C)=CCC(O)/C(C)=C/CO[C@@H]1O[C@H](CO)[C@@H](O)[C@H](O)[C@H]1O` (some centres not stated), for which the max response in assay [1] is -6.63%; in assay [3], 0.203%. Besides, the result in assay [2] was inactive.

In the case of `C=CC(C)(C)c1[nH]c2ccccc2c1C[C@@H]1NC(=O)[C@H](Cc2c[nH]c3ccccc23)NC1=O`, the max response was -3.54% in assay [1], 3.66% in assay [2] and 0.0013% in assay [3].

In the case of `Cc1c(F)cc(C(=O)NC2CC2)cc1-c1c(F)cn2c(C(C)(C)C)nnc2c1F`, the max response was -0.453% in assay [1], -2.87% in assay [2] and -8.04% in assay [3].

As for `C/C(=C\CC[C@@H](C)[C@H]1CC(O)[C@@]2(C)C3CC[C@H]4C(C)(C)[C@@H](OC5OCC(O)C(O)C5OC5OC(CO)C(O)C(O)C5O)CC[C@@]45C[C@@]35CC(O)[C@]12C)C(=O)O` (some centres not stated), the max response in assay [1] is -0.726%; in assay [2], 6%; in assay [3], -27.1%.

In the case of `COC(=O)C1=CO[C@@H](O[C@@H]2O[C@H](CO)[C@@H](O)[C@H](O)[C@H]2O)[C@H]2[C@@H]1CC(OC)O[C@@H]2C` (some centres not stated), the max response in assay [1] is -16.4%; in assay [2], 3.52%; in assay [3] it was -1.67%.
